Test [1] concerns the target Lysosomal acid glucosylceramidase (Homo sapiens) (UniProt P04062). The experiment in a line: Glucocerebrosidase-p2 (AID 348; in the data active = potency below about 10 µM; note: potency is the fitted concentration of half-maximal effect). The following applies: purified GBA, blue fluorogenic substrate, 40 min. In a few lines:
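Normal human glucocerebrosidase (0.2 nM) with blue fluorogenic substrate (80 uM final) in citrate/phosphate pH 5.9 with 10mM sodium taurocholate, 0.01% tween-20; 40 min RT, NaOH/glycine stop; fluorescence Ex 365/Em 440; AC50 from a titration from 0.6 nM upwards.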

The target in test [2] is Cytochrome P450 1A2 (Homo sapiens) (UniProt P05177). The test can be described thus: p450-cyp1a2 (AID 410; calls by dose curve; note: potency is the fitted concentration of half-maximal effect;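 for activity change, negative = inhibition: -100% = full effect of reference inhibitor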). The following applies: recombinant CYP1A2, luciferin-ME demethylation, luminescence; series mostly up to 57 µM. In a few lines:
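Luminescent demethylation readout: Luciferin-ME (100uM, equal to Km) turned over by 20nM CYP1A2 for 60 min at room temperature after NADPH regeneration addition, following 10 min compound preincubation. Normalization used 57 uM furafylline as full inhibition.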

Test [3] in a line: Stat Signaling Pathway (AID 446; active = well fitted curve in either direction with a large enough effect, not every such curve was filed as active;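 note: ME-180 cervical cancer cells given 40 pM IL-6 alongside compound; SIE-controlled beta-lactamase reporter measured as 460/530 nm FRET emission ratio; % is set by controls: 0 for no effect and ±100 for the full control effect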). The following applies: ME-180 (cervical carcinoma) SIE beta-lactamase reporter, IL-6 stimulated, 5 h; at 7.69 µM (top of the series) unless noted. In a few lines: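 FRET read-out (405 nm excitation, 460/530 nm emission) of a beta-lactamase reporter under a STAT-inducible element in ME-180 cervical carcinoma cells. Cells with compound receive 40 pM IL-6 for 5 h. Values are normalised to AC90 stimulation and AC90 JAK-inhibitor controls.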

The target in test [4] is Glucocorticoid receptor (Homo sapiens) (UniProt P04150). The experiment in a line: GR-GFP Redistribution (AID 450;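 active = compounds whose dose series gives a full or clear partial fitted curve of increased nuclear translocation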; note: potency is the fitted concentration of half-maximal effect). The note with it: U2OS GR-GFP nuclear translocation, laser cytometry, 2 h.
Chain of Glucocorticoid receptor (Homo sapiens) (P04150 whole entry, looked up): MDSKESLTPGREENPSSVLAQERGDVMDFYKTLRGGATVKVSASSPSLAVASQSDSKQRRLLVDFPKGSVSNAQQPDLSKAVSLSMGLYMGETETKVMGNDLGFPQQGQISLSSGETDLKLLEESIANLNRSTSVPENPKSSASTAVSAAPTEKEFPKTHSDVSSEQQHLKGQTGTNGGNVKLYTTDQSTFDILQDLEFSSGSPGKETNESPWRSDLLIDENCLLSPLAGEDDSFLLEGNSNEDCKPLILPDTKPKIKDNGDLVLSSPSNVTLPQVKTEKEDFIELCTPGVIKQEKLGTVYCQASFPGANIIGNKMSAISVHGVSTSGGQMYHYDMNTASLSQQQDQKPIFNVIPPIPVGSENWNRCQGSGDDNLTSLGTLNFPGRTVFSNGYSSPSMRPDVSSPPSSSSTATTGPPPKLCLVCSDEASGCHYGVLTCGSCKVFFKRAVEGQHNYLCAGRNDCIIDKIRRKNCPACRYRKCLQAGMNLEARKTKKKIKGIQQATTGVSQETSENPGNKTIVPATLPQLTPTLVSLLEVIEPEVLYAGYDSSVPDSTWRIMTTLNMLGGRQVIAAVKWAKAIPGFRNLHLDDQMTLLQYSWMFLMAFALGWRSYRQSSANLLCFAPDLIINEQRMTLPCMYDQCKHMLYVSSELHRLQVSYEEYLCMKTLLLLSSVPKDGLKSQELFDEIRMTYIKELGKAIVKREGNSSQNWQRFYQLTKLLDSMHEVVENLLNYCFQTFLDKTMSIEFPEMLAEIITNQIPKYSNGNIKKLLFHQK
For test [5] the target is unchanged. The experiment in a line: GR-EFC Redistribution (AID 451; calls by dose curve; note: potency is the fitted concentration of half-maximal effect). The following applies: CHO-K1 GR-EFC translocation, beta-gal luminescence, 2 h. In a few lines:
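CHO-K1 cells expressing nuclear EA and GR-ED fragments of b-gal; compounds titrated up to 46 uM final, 2 h at 37 C. GR nuclear translocation read as complemented b-gal luminescence after 1 h RT detection.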

The target of test [6] is Mitogen-activated protein kinase 10 (Mus musculus) (UniProt Q61831). The test can be described thus: JNK3 AlphaScreen Assay (AID 530; active = well fitted curve in either direction with a large enough effect, not every such curve was filed as active;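 note: kinase came from lysate of stimulated human HepG2 cells; signal reports phosphorylation of biotinylated GST-cJun 1-79 at Ser73 with 10 µM ATP; % is set by controls: 0 for no effect and ±100 for the full control effect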). The following applies: JNK3 lysate, c-Jun phosphorylation; series mostly up to 57.1 µM. In a few lines:
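Activity was read by AlphaScreen after JNK3-containing HepG2 lysate (cytokine pre-activated) phosphorylated biotinylated GST-cJun with 10 uM ATP at room temperature. Phospho-Ser73 cJun antibody with Protein-A acceptor beads provided detection.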
Background: Alpha assays give light when donor and acceptor beads are brought close together.

Test [7] addresses Cytochrome P450 3A4 (Homo sapiens) (UniProt P08684). The experiment in a line: qHTS Assay for Inhibitors and Substrates of Cytochrome P450 3A4 (AID 884). Note: potency is the fitted concentration of half-maximal effect; nearly all actives have a fitted effect of over 50% in size. The following applies: recombinant CYP3A4, Luciferin-PPXE luminescence; series mostly up to 57.1 µM. In a few lines:
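Luminescent readout of luciferin produced by CYP3A4 (20 nM) dealkylation of Luciferin-PPXE, 25 uM (its KM). NADPH-driven reaction ran 60 min at RT after 10 min compound preincubation; data scaled to 57 uM ketoconazole as 100% inhibition.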

Test [8] has the same target. The experiment in a line: qHTS Assay for Activators of Cytochrome P450 3A4 (AID 885). Note: nearly all actives have a fitted effect of over 65% in size. The following applies: recombinant CYP3A4, Luciferin-PPXE luminescence, 60 min; series mostly up to 57.1 µM. In a few lines:
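Luminescent readout of luciferin formed from 25 uM Luciferin-PPXE (KM level) by 20 nM CYP3A4 in 200 mM KPO4, with 60 min NADPH-driven reaction at room temperature after 10 min compound exposure. Ketoconazole (57 uM) defined 100% inhibition.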

The target in test [9] is Cytochrome P450 2D6 (Homo sapiens) (UniProt P10635). The test can be described thus: qHTS Assay for Inhibitors and Substrates of Cytochrome P450 2D6 (AID 891). Note: potency is the fitted concentration of half-maximal effect; nearly all actives have a fitted effect of over 60% in size. The note with it: recombinant CYP2D6, luciferin-ME EGE luminescence; series mostly up to 57.1 µM. In a few lines:
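Luminescent read-out of luciferin formed by 5 nM human CYP2D6 demethylating 30 uM Luciferin-ME EGE (Km level) over 60 min at room temperature after NADPH regeneration addition. Data normalized to full inhibition by 1.43 uM quinidine.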

Test [10] addresses Cytochrome P450 2C19 (Homo sapiens) (UniProt P33261). The test can be described thus: qHTS Assay for Inhibitors and Substrates of Cytochrome P450 2C19 (AID 899). Note: potency is the fitted concentration of half-maximal effect; nearly all actives have a fitted effect of over 60% in size. The following applies: recombinant CYP2C19, luciferin-H EGE luminescence; series mostly up to 57.1 µM. In a few lines:
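5 nM human CYP2C19 with 10uM Luciferin-H EGE (at KM) in 50mM KPO4, compound preincubated 10 min at 37C, then NADPH regeneration for 60 min at 37C. Luciferin read by luminescence after detection reagent; normalized to 57uM ketoconazole as full inhibition.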

The nature of test [11]: Confirmation and Secondary Assay for Modulators of Hemoglobin Beta Chain Splicing at IVS2 654 locus (AID 910).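 Note: HeLa cells stably carrying EGFP split by mutant beta-globin IVS2-654 intron; % of control where 0% means no effect.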 The following applies: HeLa EGFP-654 splicing reporter, GFP fluorescence, 48 h; series mostly up to 38.3 µM. In a few lines:
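HeLa cells stably expressing EGFP interrupted by β-globin IVS2-654 intron, seeded overnight in Opti-MEM/2% FCS, then treated 2 days at 37 °C. Restored splicing read as total peak GFP intensity per well by laser scanning cytometry (488 nm excitation, 500–520 nm emission); 500 nM antisense PNA as control.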

Test [12] is described as follows: Confirmation and Secondary Assay for Modulators of Hemoglobin Beta Chain Splicing at IVS2 705 locus (AID 930).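 Note: HeLa cells stably expressing the EGFP-705 splicing reporter; GFP fluorescence per well restored by corrected splicing of the IVS2-705 intron in EGFP; % of control where 0% means no effect.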 The following applies: HeLa EGFP-705 splicing reporter, GFP fluorescence, 48 h; series mostly up to 38.3 µM. In a few lines:
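HeLa IVS2-705 EGFP reporter cells, 500/well, compound 2 d at 37C; correct splicing yields fluorescent EGFP. Control: 500 nM antisense PNA. Read-out: total peak GFP intensity.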

A short description of test [13]: qHTS Assay for Lipid Storage Modulators (AID 1519; calls by dose curve). The following applies: Drosophila S3 cells, BODIPY lipid droplet/cell ratio, laser cytometry, cells loaded with oleic acid. In a few lines:
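Cells seeded at 5,000 per well were treated with compounds over a concentration series and loaded with oleic acid (400 uM, as added). Lipid droplet fluorescence (488 nm excitation, 500-530 nm channel) was read by laser-scanning cytometry and normalized to 20 uM Triacsin C.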
Background: Quantitative high-throughput screening tests each substance at several concentrations.

Test [14] concerns the target Ubiquitin carboxyl-terminal hydrolase 1 (Homo sapiens) (UniProt O94782). The experiment in a line: Inhibitors of USP1/UAF1: Pilot qHTS (AID 504865).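 Note: rhodamine fluorescence freed from ubiquitin-rhodamine substrate followed over time; top concentration of the series differs between compounds; % is set by controls: 0 for no effect and ±100 for the full control effect; nearly all actives have a fitted effect of over 35% in size.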 The note with it: purified USP1/UAF1, Ub-rhodamine cleavage fluorescence; series mostly up to 54.9 µM. In a few lines:
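USP1/UAF1 complex (1nM) preincubated with compound 15 min at room temperature, then Ub-Rho substrate (150nM final) added. Fluorescence read kinetically at 480/540 nm, 6 reads every 60 seconds. Buffer: 50mM HEPES pH 7.8, 0.5mM EDTA, 0.1 mg/ml BSA, 1mM TCEP, 0.01% Tween-20.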

Test [15] has as its target Calcium and integrin-binding protein 1 (Homo sapiens) (UniProt Q99828). The experiment in a line: Primary qHTS for Identification of Calcium Integrin Binding Protein 1 (CIB1) Competitor (AID 1508620). Note: top concentration of the series differs between compounds; % is set by controls: 0 for no effect and ±100 for the full control effect. The following applies: CIB1-GST / FITC-alphaIIb peptide fluorescence polarization; series mostly up to 114 µM. In a few lines: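 Fluorescence polarization competition: GST-tagged CIB1 (1 uM final) preincubated with compound 15 min at room temperature, then FITC-labelled alphaIIb peptide (100 nM final) added. After 15 min at room temperature, polarization read at Ex 480/Em 540.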

A short description of test [16]: Primary qHTS for small molecule stabilizers of the endoplasmic reticulum resident proteome: Secreted ER Calcium Modulated Protein (SERCaMP) assay (AID 1508630). Note: % is set by controls: 0 for no effect and ±100 for the full control effect. The note with it: SH-SY5Y GLuc-SERCaMP (Gaussia luciferase released on ER calcium loss) secretion, thapsigargin, luminescence; series mostly up to 38.4 µM. In a few lines: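 The SH-SY5Y reporter protocol was run at 3 concentrations up to 38.3 uM (primary) or 11 concentrations (follow-up): 16 h compound, 100 nM thapsigargin for 4 h, then extracellular luciferase luminescence.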

A short description of test [17]: NFAT Signaling Pathway (AID 444; active = well fitted curve in either direction with a large enough effect, not every such curve was filed as active). The note with it: Jurkat NFAT-bla M1, carbachol, beta-lactamase ratio, 5 h; at 7.69 µM (top of the series) unless noted. In a few lines: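 Jurkat cells with NFAT-driven β-lactamase reporter and co-expressed M1 receptor, stimulated with carbachol (final 1 uM, ~EC50), compound titration, 5 h at 37 °C. CCF4 loaded 1 h at RT; 460/530 nm ratio gave %activity and AC50.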

Test [18] concerns the target 3',5'-cyclic-AMP phosphodiesterase 4B (Homo sapiens) (UniProt Q07343). The experiment in a line: qHTS Assay for Inhibitors of PDE-IV (AID 607; active = well fitted activation curve with a large enough effect in the main read-out, with a control signal flat, not every such curve was filed as active; note: % of control where 0% means no effect). The note with it: HEK293 ACTOne CNG channel cells, membrane potential fluorescence; series mostly up to 22.9 µM. In a few lines:
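Cell-based read-out of cAMP via a modified cyclic nucleotide-gated channel and membrane potential dye (535/590 nm) in HEK293 cells expressing PDE4 endogenously. Compounds tested up to 22.9 uM final; 100 uM RO 20-1724 reference.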

For test [19], the target named is Dual specificity protein kinase CLK4 (Homo sapiens) (UniProt Q9HAZ1). The test can be described thus: qHTS Assay for Inhibitors of CDC-like Kinase 4 (Kinase-Glo Assay) (AID 1770). Note: potency is the fitted concentration of half-maximal effect; nearly all actives have a fitted effect of over 65% in size. The following applies: recombinant Clk4, Kinase-Glo ATP depletion luminescence; series mostly up to 66.7 µM. In a few lines: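 Recombinant human Clk4 (25 nM) phosphorylated RS repeat peptide (100 uM) with 1 uM ATP in Tris pH 7.5/MgCl2/EGTA/DTT/Triton buffer for 4.5 h at room temperature. Residual ATP was quantified by Kinase-Glo luciferase luminescence.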
Chain of Dual specificity protein kinase CLK4 (Homo sapiens) (Q9HAZ1 whole entry, looked up): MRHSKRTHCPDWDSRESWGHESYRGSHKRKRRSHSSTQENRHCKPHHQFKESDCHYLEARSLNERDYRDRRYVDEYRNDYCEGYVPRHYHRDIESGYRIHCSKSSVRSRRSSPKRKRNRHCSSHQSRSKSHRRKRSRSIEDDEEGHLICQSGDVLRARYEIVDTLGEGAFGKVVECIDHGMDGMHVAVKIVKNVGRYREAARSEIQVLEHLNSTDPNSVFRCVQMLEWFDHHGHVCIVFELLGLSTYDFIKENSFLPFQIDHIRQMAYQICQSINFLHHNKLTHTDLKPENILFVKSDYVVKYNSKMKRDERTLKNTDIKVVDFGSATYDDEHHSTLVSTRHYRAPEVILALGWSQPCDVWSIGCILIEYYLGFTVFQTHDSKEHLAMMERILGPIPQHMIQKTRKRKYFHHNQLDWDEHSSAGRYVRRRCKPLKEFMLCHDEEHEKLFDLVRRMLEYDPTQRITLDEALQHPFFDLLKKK

The target is the same in test [20]. The experiment in a line: qHTS Assay for Inhibitors of CDC-like Kinase 4 (ADP-Glo Assay) (AID 1771). Note: potency is the fitted concentration of half-maximal effect; nearly all actives have a fitted effect of over 70% in size. The note with it: recombinant CLK4, ADP-Glo luminescence; series mostly up to 80 µM. In a few lines:
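ADP production was read by ADP-Glo luminescence after residual ATP depletion, following 1 h room-temperature reaction of 25 nM Clk4, 1 uM ATP and 100 uM RS peptide with MgCl2, EGTA, DTT and Triton X-100.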

Test [21] shares this target. The experiment in a line: qHTS Assay for Inhibitors of CDC-like Kinase 4 (ADP-FP Assay) (AID 1795). Note: potency is the fitted concentration of half-maximal effect; nearly all actives have a fitted effect of over 60% in size. The note with it: Transcreener ADP fluorescence polarization; series mostly up to 50 µM. In a few lines:
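Recombinant human Clk4 (6.25 nM) phosphorylated RS repeat peptide (100 uM) with 1 uM ATP in Tris pH 7.5/MgCl2/EGTA/DTT/Triton buffer for one hour. ADP was quantified by Transcreener competitive fluorescence polarization against an ADP calibration curve.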

Test [22] can be described thus: qHTS profiling for inhibitors of Plasmodium falciparum (3D7) proliferation (AID 743322).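 Note: infected erythrocytes exposed to compound for 72 h before lysis; 100% = DMSO vehicle wells and 0% = 0.29 µM artemisinin.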 The following applies: P. falciparum 3D7 proliferation; at 28.7 µM (top of the series). In a few lines: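 Parasite DNA was quantified by SYBR Green I fluorescence (ex 485, em 535 nm) after overnight lysis in saponin/Triton buffer at room temperature. Cultures at 0.3% parasitemia and 2.5% hematocrit were first exposed to compound for 72 h at 37 C; signals were normalised to artemisinin (0.29 uM) and vehicle wells.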

Test [23] in a line: qHTS profiling for inhibitors of Plasmodium falciparum (HB3) proliferation (AID 743324).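 Note: 100% = DMSO vehicle wells and 0% = artemisinin-treated control wells.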 The note with it: Plasmodium falciparum HB3 blood-stage proliferation; at 28.7 µM (top of the series). In a few lines: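 SYBR Green fluorescence (485 ex/535 em) of lysed cultures, incubated overnight at room temperature in the dark, quantifies parasite DNA. Infected erythrocytes at 0.3% parasitemia and 2.5% hematocrit were exposed 72 h; values normalized to DMSO and 0.29 uM artemisinin controls.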

Each structure is given as a SMILES string. Records with an inconclusive call do not appear. Active and inactive are the calls of the source. Unless noted, calls come from the whole dose curve; as a rule, active = well fitted curve in the direction sought with a large enough effect; inconclusive = small, poorly fitted or top-dose-only effect, or another doubt; inactive = no such curve, though single readings can be large; an effect the other way counts as inactive or inconclusive.

Chain of Cytochrome P450 3A4 (Homo sapiens) (P08684 whole entry, looked up): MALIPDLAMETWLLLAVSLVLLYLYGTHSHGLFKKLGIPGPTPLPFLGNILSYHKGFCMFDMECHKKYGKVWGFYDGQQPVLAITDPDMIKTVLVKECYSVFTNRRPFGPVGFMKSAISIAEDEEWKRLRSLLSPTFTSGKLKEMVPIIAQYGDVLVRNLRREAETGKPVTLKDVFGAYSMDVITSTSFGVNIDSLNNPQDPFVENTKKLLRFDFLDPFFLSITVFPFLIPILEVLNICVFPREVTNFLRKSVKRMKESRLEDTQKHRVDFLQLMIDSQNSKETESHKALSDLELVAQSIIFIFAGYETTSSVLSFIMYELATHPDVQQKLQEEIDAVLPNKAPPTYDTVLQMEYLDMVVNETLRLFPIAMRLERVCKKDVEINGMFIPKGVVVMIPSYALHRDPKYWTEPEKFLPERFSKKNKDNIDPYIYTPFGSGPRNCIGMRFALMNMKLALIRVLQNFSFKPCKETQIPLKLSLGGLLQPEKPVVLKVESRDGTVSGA
Chain of Lysosomal acid glucosylceramidase (Homo sapiens) (P04062 whole entry, looked up): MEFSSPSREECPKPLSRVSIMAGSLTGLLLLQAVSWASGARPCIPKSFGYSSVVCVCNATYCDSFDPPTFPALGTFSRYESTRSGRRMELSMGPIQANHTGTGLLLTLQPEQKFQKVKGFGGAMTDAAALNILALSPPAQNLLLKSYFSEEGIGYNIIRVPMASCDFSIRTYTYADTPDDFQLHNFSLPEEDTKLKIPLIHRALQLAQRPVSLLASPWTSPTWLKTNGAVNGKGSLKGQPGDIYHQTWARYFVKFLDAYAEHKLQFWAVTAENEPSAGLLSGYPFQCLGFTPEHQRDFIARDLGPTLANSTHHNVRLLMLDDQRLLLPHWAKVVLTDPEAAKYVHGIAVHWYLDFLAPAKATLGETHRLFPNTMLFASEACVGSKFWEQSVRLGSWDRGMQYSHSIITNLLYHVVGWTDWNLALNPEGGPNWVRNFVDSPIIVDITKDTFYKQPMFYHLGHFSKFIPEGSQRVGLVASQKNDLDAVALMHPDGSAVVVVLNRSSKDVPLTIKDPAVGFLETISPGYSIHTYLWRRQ
Chain of Calcium and integrin-binding protein 1 (Homo sapiens) (Q99828 whole entry, looked up): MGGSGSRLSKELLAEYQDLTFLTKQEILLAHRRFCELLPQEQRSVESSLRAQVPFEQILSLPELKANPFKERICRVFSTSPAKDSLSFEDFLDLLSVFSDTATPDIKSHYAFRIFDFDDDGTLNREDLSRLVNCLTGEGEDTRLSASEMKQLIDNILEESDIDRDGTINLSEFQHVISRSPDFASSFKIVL
Chain of Cytochrome P450 1A2 (Homo sapiens) (P05177 whole entry, looked up): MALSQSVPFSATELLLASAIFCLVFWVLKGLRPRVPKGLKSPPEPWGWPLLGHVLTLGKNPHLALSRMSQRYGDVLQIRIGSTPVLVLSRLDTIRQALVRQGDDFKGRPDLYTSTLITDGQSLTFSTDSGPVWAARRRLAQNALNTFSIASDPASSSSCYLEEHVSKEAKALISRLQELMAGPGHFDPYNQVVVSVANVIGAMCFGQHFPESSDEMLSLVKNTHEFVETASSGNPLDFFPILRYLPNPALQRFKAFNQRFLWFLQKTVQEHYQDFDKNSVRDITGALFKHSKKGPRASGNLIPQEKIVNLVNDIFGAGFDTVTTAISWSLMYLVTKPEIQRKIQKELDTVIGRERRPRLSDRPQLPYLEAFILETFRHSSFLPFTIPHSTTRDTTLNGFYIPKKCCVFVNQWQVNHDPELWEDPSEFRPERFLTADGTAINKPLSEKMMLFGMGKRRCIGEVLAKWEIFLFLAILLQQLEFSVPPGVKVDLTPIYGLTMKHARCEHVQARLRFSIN
Chain of Ubiquitin carboxyl-terminal hydrolase 1 (Homo sapiens) (O94782 whole entry, looked up): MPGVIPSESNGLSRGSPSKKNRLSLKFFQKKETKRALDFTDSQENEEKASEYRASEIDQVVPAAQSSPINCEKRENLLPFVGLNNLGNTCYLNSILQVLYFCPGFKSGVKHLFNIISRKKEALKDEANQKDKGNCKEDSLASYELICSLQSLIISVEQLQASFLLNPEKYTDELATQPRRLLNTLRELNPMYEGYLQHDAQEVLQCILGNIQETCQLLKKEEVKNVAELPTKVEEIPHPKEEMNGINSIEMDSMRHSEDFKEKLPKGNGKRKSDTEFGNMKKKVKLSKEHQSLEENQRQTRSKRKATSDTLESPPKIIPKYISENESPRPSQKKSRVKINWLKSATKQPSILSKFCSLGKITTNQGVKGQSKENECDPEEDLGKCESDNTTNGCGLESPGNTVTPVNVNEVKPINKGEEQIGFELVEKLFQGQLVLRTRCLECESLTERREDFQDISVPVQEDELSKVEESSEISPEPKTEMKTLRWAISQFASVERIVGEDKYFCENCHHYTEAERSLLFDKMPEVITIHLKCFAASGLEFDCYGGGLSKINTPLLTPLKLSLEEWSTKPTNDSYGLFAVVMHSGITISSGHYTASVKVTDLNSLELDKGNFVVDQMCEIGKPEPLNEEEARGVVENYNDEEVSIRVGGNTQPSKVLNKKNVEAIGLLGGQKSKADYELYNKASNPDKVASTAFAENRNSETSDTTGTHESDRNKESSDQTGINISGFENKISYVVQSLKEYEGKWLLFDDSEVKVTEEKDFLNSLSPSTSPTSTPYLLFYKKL
Chain of Cytochrome P450 2C19 (Homo sapiens) (P33261 whole entry, looked up): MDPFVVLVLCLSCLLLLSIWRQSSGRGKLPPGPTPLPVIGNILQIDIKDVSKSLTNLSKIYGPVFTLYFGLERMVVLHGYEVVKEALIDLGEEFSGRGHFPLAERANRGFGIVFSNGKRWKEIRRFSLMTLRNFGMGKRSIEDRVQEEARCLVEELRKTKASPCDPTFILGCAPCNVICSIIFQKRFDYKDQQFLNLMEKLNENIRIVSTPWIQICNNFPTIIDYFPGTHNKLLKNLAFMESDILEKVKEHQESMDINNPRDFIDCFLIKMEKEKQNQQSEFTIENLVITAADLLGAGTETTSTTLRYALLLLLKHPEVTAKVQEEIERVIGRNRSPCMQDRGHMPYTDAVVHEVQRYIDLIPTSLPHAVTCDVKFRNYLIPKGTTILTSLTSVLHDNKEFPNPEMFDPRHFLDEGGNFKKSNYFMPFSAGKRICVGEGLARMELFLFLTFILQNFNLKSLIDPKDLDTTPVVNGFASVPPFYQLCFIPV
Chain of Cytochrome P450 2D6 (Homo sapiens) (P10635 whole entry, looked up): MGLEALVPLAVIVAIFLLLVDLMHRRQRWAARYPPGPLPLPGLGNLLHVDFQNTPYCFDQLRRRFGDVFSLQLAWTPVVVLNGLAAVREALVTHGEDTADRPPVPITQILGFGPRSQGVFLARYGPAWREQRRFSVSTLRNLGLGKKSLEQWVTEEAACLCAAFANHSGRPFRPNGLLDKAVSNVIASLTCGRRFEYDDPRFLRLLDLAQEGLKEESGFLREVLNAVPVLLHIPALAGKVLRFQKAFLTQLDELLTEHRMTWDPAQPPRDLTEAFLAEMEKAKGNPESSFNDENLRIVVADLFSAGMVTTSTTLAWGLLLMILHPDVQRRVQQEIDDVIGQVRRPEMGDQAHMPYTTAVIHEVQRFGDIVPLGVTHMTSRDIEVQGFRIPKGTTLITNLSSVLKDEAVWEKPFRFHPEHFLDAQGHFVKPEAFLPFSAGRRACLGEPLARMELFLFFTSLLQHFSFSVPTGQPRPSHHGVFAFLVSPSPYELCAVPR

Regarding `CN(Cc1ccco1)c1ncnc2ccc(-c3cccnc3)cc12`, the Potency in [1] is > 11.4 µM (inactive); in [2] it was 0.316 µM (active); in [4] it was > 46 µM (inactive); in test [5] it was > 46 µM (inactive); in test [7] it was 3.98 µM (active); in test [9], 2 µM (active). Moreover, in test [10], the Potency is 7.94 µM (active). The activity, negative = inhibition in test [3] was -12.5% (inactive). Moreover, the result in test [6], in test [11] and in test [12] was inactive. Also, the Potency result in [8], in [14], in [15] and in [16] was “inactive” in each case. Further, in [13] (at 57.5 µM (top of the series)), the activity change, negative = inhibition was 2.3% (inactive). Also, the max response in test [13] (measured here: cell count channel max response) was -8.64%; in test [13] (measured here: lipid channel max response) it was -5.56%.
Regarding `COc1cccc(-c2ccc3ncnc(NCc4cccnc4)c3c2)c1`, the Potency is > 11.4 µM (inactive) in [1]; 0.251 µM (active) in [2]; > 46 µM (inactive) in test [4]; > 46 µM (inactive) in test [5]; 0.0126 µM (active) in [10]; 2.82 µM (active) in test [19]. Moreover, the Potency in test [20] was 2.82 µM (active); in [21], 1.58 µM (active). In [17], the activity change, negative = inhibition was 9.62% (inactive). Further, in test [6], the compound was called inactive. Besides, the Potency result in [18], in [8], in test [14], in test [15] and in test [16] was “inactive” in each case.
Regarding `Cc1noc(C)c1C(=O)N1CCC2(CCCN(C(c3ccccc3)c3ccccc3)C2)CC1`, the results for the Potency in [1], in test [5] and in test [9] were > 11.4 µM (inactive), > 46 µM (inactive) and 2 µM (active), respectively. For the same compound, the Potency result in test [2], in test [18], in test [15] and in test [16] was “inactive” throughout. The activity, negative = inhibition in [3] was -11.6% (inactive). Moreover, the compound was classed as inactive in test [6]. The compound also displayed a remaining parasite growth % (stronger effect = lower value) in [22] of 18.5%. In [23], the remaining proliferation (% of control), lower = more inhibition came to 10.2%.
As to `Cc1ccnc(NC(=S)N2CCN(c3ccc(N)cc3)CC2)c1`, the Potency entry in [15] was “inactive”.

Source of the values: PubChem BioAssay (NCATS).
